Results: PubChem BioAssay (NCI)
This is part of a sample that, as a whole, favours compounds with a hit. Of some 83,000 tested, about 20% had one in any assay.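 Single-concentration screen, 48 h exposure, 96-well plates. Endpoint: percent growth. Below 10 = active.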 Calls of active or inactive are those of the source.

What was measured:
Assay in all cases: NCI-60 one-dose screen, 48 h (100 = growth as untreated, 0 = no growth, -100 = all killed)
Settings in all cases: 10 µM unless noted
DU-145 prostate = tested on: DU-145 prostate
K-562 leukemia = tested on: K-562 leukemia
MALME-3M melanoma = tested on: MALME-3M melanoma
MDA-MB-231 breast = tested on: MDA-MB-231 breast
RXF 393 renal = tested on: RXF 393 renal
SF-268 CNS = tested on: SF-268 CNS
SF-295 CNS = tested on: SF-295 CNS
UACC-257 melanoma = tested on: UACC-257 melanoma
M14 melanoma = tested on: M14 melanoma

Measured: growth

O=C(CN1CCN(c2cc3c(cc2F)c(=O)c(C(=O)O)cn3C2CC2)CC1)Nc1nc(-c2ccc(Cl)cc2)cs1
active: UACC-257 melanoma 7.83%
inactive: DU-145 prostate 32% | K-562 leukemia 25.3% | MALME-3M melanoma 31.6% | MDA-MB-231 breast 24.6% | RXF 393 renal 23.3% | SF-268 CNS 29.7% | SF-295 CNS 10.8% | M14 melanoma 27.5%

CNc1nc(C)c(-c2nc(Nc3cccc(S(N)(=O)=O)c3)ncc2F)s1
inactive: DU-145 prostate 10.9%
active: K-562 leukemia 4.89% | MALME-3M melanoma -31.4% | MDA-MB-231 breast 3.09% | RXF 393 renal -50% | SF-268 CNS -12.7% | SF-295 CNS 6.78% | UACC-257 melanoma -16.4% | M14 melanoma -3.19%

C=C1CCC2C3(C)COC(c4cccc(Cl)c4)OC3CCC2(C)C1/C=C/C1=CCOC1=O (stereo unspecified)
inactive: DU-145 prostate 79.1% | K-562 leukemia 24.3% | MALME-3M melanoma 84.6% | MDA-MB-231 breast 80.1% | RXF 393 renal 80.9% | SF-268 CNS 83.7% | SF-295 CNS 45.7% | UACC-257 melanoma 57.4% | M14 melanoma 83.6%

O=C(CCCCN1CCOCC1)Nc1ccc(Cn2nnc3c2C(=O)c2nnn(Cc4ccc(NC(=O)CCCCN5CCOCC5)cc4)c2C3=O)cc1
active: DU-145 prostate -88.6% | K-562 leukemia 6.24% | MALME-3M melanoma -86% | MDA-MB-231 breast -1.55% | RXF 393 renal -67.4% | SF-268 CNS -35.5% | SF-295 CNS -87.7% | UACC-257 melanoma -77.2% | M14 melanoma -90.3%

COC(=O)C12C3C(=O)N(c4ccc(OC)cc4)C(=O)C3C(c3cn(-c4ccccc4)nc3C)N1[C@H](c1cn(-c3ccccc3)nc1C)[C@@H]1C(=O)N(c3ccc(OC)cc3)C(=O)[C@@H]12 (stereo partly specified)
inactive: DU-145 prostate 109% | K-562 leukemia 92.3% | MALME-3M melanoma 108% | MDA-MB-231 breast 108% | RXF 393 renal 102% | SF-268 CNS 104% | SF-295 CNS 91.8% | UACC-257 melanoma 98% | M14 melanoma 105%

COc1cc(OC)c(/C=C/C(=O)c2c(OC)cc(OC)cc2OC)c(OC)c1
inactive: DU-145 prostate 25.1% | MALME-3M melanoma 60.6% | MDA-MB-231 breast 39.1% | SF-268 CNS 22.1% | UACC-257 melanoma 52.2%
active: K-562 leukemia 8.98% | RXF 393 renal -14.7% | SF-295 CNS 6.33% | M14 melanoma -33.5%

CN(C)CCCC(=O)Nc1ccc(Cn2nnc3c2C(=O)c2nnn(Cc4ccc(NC(=O)CCCN(C)C)cc4)c2C3=O)cc1
active: MALME-3M melanoma -33.4% | MDA-MB-231 breast 3.74%
inactive: DU-145 prostate 86% | K-562 leukemia 70.1% | RXF 393 renal 90.8% | SF-268 CNS 80.6% | SF-295 CNS 77.8% | UACC-257 melanoma 47.9% | M14 melanoma 85.8%

COc1cc(-c2c3c(nc4c2c(C)nn4-c2ccccc2)-c2ccccc2C(=O)C3=O)cc(OC)c1OC
inactive: DU-145 prostate 92.2% | K-562 leukemia 76.9% | MALME-3M melanoma 72.4% | MDA-MB-231 breast 70.9% | RXF 393 renal 83.3% | SF-268 CNS 78.9% | SF-295 CNS 107% | UACC-257 melanoma 64.1% | M14 melanoma 90%

CCn1cc2c(cc1=O)-c1nc3ccccc3c3ccnc(c13)C2=O
inactive: DU-145 prostate 36.6% | K-562 leukemia 50.6% | MALME-3M melanoma 90.1% | MDA-MB-231 breast 75.1% | RXF 393 renal 63.5% | SF-268 CNS 54.3% | SF-295 CNS 29.9% | UACC-257 melanoma 74.2% | M14 melanoma 28.9%

CCOC(=O)c1ccc2c(c1)nc(/C=C/c1ccc(Cl)cc1)n2-c1cc(C(C)(C)C)[nH]n1
inactive: DU-145 prostate 74.1% | K-562 leukemia 19.1% | MALME-3M melanoma 61.2% | MDA-MB-231 breast 52.5% | RXF 393 renal 21.3% | SF-268 CNS 54.6% | SF-295 CNS 56.2% | UACC-257 melanoma 67% | M14 melanoma 83.4%

COc1ccc(-c2c(C)noc2-c2ccc(O)cc2O)cc1
inactive: DU-145 prostate 64.4% | K-562 leukemia 39.6% | MALME-3M melanoma 103% | MDA-MB-231 breast 108% | RXF 393 renal 90.7% | SF-268 CNS 82% | SF-295 CNS 97.6% | UACC-257 melanoma 111% | M14 melanoma 103%

COc1ccc2nc3cc(Cl)ccc3c(N3CCN(c4ccnc(N5CCN(C)CC5)n4)CC3)c2c1
active: DU-145 prostate 3.84% | K-562 leukemia -36.1%
inactive: MALME-3M melanoma 83.8% | MDA-MB-231 breast 28.3% | RXF 393 renal 10.5% | SF-268 CNS 52.8% | SF-295 CNS 93.9% | UACC-257 melanoma 90.7% | M14 melanoma 58.5%

Cc1nn(-c2nc3ccccc3[nH]2)c2c1C(c1ccc3c(c1)OCO3)CC(=O)N2 (stereo unspecified)
active: K-562 leukemia -14.8% | RXF 393 renal 8.03% | SF-295 CNS -36.3%
inactive: DU-145 prostate 30.7% | MALME-3M melanoma 27.7% | MDA-MB-231 breast 40.8% | SF-268 CNS 19.3% | UACC-257 melanoma 69.1% | M14 melanoma 42.5%

C=C1CCC2C3(C)COC(c4ccc(SC)cc4)OC3CCC2(C)C1C/C=C1/C(=O)OCC1O (stereo unspecified)
inactive: DU-145 prostate 88.1% | K-562 leukemia 20.1% | MALME-3M melanoma 100% | MDA-MB-231 breast 87.9% | RXF 393 renal 42.6% | SF-268 CNS 88.7% | SF-295 CNS 81.9% | UACC-257 melanoma 91.5% | M14 melanoma 69.3%

CC/C=C\C[C@H](O)C/C=C1/C(=O)C=C[C@@H]1C/C=C\CCCC(=O)NC(C)C
active: K-562 leukemia 3.29% | MALME-3M melanoma -4.08% | RXF 393 renal -64.8% | SF-295 CNS 6.21% | UACC-257 melanoma -4.26% | M14 melanoma 7.13%
inactive: DU-145 prostate 27.2% | MDA-MB-231 breast 19.9% | SF-268 CNS 35.4%

CC(=O)C1=C(O)C=C2Oc3c(C(=O)/C=C/c4cc(Cl)cc(Cl)c4)c(O)c(C)c(O)c3[C@]2(C)C1=O
active: DU-145 prostate -3.76% | K-562 leukemia -16.2% | MALME-3M melanoma -62.4% | MDA-MB-231 breast -30.9% | RXF 393 renal -40.4% | SF-268 CNS -21.4% | SF-295 CNS -18.7% | UACC-257 melanoma -19.6% | M14 melanoma -32.8%

O=C(O)c1ccc(=O)[nH]n1
inactive: DU-145 prostate 135% | K-562 leukemia 102% | MALME-3M melanoma 120% | MDA-MB-231 breast 103% | RXF 393 renal 122% | SF-268 CNS 125% | SF-295 CNS 109% | UACC-257 melanoma 105% | M14 melanoma 107%

COc1cc(-c2c3sc(=O)[nH]c3nc3c2c(=O)[nH]n3C(C)C)cc2c1OCO2
inactive: DU-145 prostate 119% | K-562 leukemia 97.6% | MALME-3M melanoma 121% | MDA-MB-231 breast 101% | RXF 393 renal 94.5% | SF-268 CNS 115% | SF-295 CNS 83.5% | UACC-257 melanoma 99.2% | M14 melanoma 114%

NCc1cn2cc(Cl)sc2n1
inactive: DU-145 prostate 114% | K-562 leukemia 95% | MALME-3M melanoma 103% | MDA-MB-231 breast 112% | RXF 393 renal 98.9% | SF-268 CNS 111% | SF-295 CNS 102% | UACC-257 melanoma 105% | M14 melanoma 108%

CS(=O)(=O)c1c(Nc2ccccc2)n[nH]c1N
inactive: DU-145 prostate 115% | K-562 leukemia 93.2% | MALME-3M melanoma 124% | MDA-MB-231 breast 103% | RXF 393 renal 114% | SF-268 CNS 111% | SF-295 CNS 126% | UACC-257 melanoma 105% | M14 melanoma 113%

C/C(=C(/c1ccc(O)cc1)c1ccc(OCCN2CCCC2)cc1)c1ccccc1
active: K-562 leukemia 2.35% | MALME-3M melanoma 8.05% | UACC-257 melanoma -29.5% | M14 melanoma -53.7%
inactive: DU-145 prostate 78.8% | MDA-MB-231 breast 49.6% | RXF 393 renal 42.4% | SF-268 CNS 63.8% | SF-295 CNS 44.3%

CCOC(=O)C(Cc1cc(I)c(O)c(I)c1)NC(=O)c1ccccc1 (stereo unspecified)
inactive: DU-145 prostate 109% | K-562 leukemia 97.1% | MALME-3M melanoma 99.5% | MDA-MB-231 breast 102% | RXF 393 renal 99.1% | SF-268 CNS 102% | SF-295 CNS 101% | UACC-257 melanoma 92.7% | M14 melanoma 99.3%

COCCCNc1nc(NC(=O)c2ccc(F)cc2C)cc(-c2cccnc2)n1
inactive: DU-145 prostate 110% | K-562 leukemia 104% | MALME-3M melanoma 107% | MDA-MB-231 breast 81.1% | RXF 393 renal 99.5% | SF-268 CNS 104% | SF-295 CNS 104% | UACC-257 melanoma 84.1% | M14 melanoma 103%

CCCCCCCCCC(=O)Oc1ccc(/C(=C(/C)c2ccccc2)c2ccc(OCCN3CCCC3)cc2)cc1
active: K-562 leukemia -12.4% | MALME-3M melanoma -62% | MDA-MB-231 breast -5.4% | RXF 393 renal -32.4% | SF-295 CNS -75.1% | UACC-257 melanoma -51.9% | M14 melanoma -57.8%
inactive: DU-145 prostate 55.9% | SF-268 CNS 38.7%

COc1ccc(C(=O)c2sc3nc4c(c(C(F)(F)F)c3c2N)CN(C(C)=O)CC4)cc1OC
inactive: DU-145 prostate 104% | K-562 leukemia 78.2% | MALME-3M melanoma 88% | MDA-MB-231 breast 63.8% | RXF 393 renal 74.7% | SF-268 CNS 85% | SF-295 CNS 86.2% | UACC-257 melanoma 99.2% | M14 melanoma 100%

C=C1CCC2C3(C)COC(C)(C)OC3CCC2(C)C1C/C=C1/C(=O)OCC1OC(C)=O (stereo unspecified)
inactive: DU-145 prostate 42.4% | MALME-3M melanoma 71.9% | MDA-MB-231 breast 86.2% | SF-268 CNS 63.4% | SF-295 CNS 116% | UACC-257 melanoma 20.2% | M14 melanoma 19.3%
active: K-562 leukemia 9.82% | RXF 393 renal -53.8%

Cn1cc(-c2csc(-c3cn(C)c4ncccc34)n2)c2ccccc21
active: SF-295 CNS 9.79%
inactive: DU-145 prostate 28% | K-562 leukemia 14.8% | MALME-3M melanoma 48.3% | MDA-MB-231 breast 52.2% | RXF 393 renal 19.9% | SF-268 CNS 50.6% | UACC-257 melanoma 61.1% | M14 melanoma 12.2%

CNCCCn1c2c(c3ccc([N+](=O)[O-])cc3c1=O)C(=O)c1cc(OC)cnc1-2
active: DU-145 prostate 0.657% | K-562 leukemia -28.9% | MALME-3M melanoma -69.2% | MDA-MB-231 breast -51.9% | RXF 393 renal -90.5% | SF-268 CNS 0.163% | SF-295 CNS -13.2% | UACC-257 melanoma -23.1% | M14 melanoma -13.1%

CC(=O)N1CC(Nc2ccc(OC(F)(F)F)cc2)=CC1=O
active: K-562 leukemia 8.54% | M14 melanoma 4.04%
inactive: DU-145 prostate 27% | MALME-3M melanoma 55.7% | MDA-MB-231 breast 55% | RXF 393 renal 39.6% | SF-268 CNS 59.8% | SF-295 CNS 14.7% | UACC-257 melanoma 46.6%
